Experimental findings from PubChem BioAssay (EPA / NIEHS) are described below.

Activity calls are given as the source filed them. The calls were made as follows: active = hit-call score of the fitted dose curve at least 0.9, where 1 is the maximum; inactive = score below 0.9.

The assay is described as follows: ATG_Sox_CIS: Attagene CIS-FACTORIAL HepG2 Assay for human SRY-box transcription factor (SOX) (AID 2282960). The conditions noted are these: HepG2 Attagene cis-factorial SOX reporter, mRNA; actives raise or lower the signal. How it is done:
ATG_CIS is a cell-based, multiplexed-readout assay that uses HepG2, a human liver cell line, with measurements taken at 24 hours after chemical dosing in a 24-well plate.ATG_Sox_CIS is one of 52 assay component(s) measured or calculated from the ATG_CIS assay. It is designed to make measurements of mRNA induction, a form of inducible reporter, as detected with fluorescence intensity signals by Reverse transcription polymerase chain reaction (RT-PCR) and Capillary electrophoresis technology.Data from the assay component ATG_Sox_CIS was analyzed into 1 assay endpoint. This assay endpoint, ATG_Sox_CIS, was analyzed with bidirectional fitting relative to DMSO as the negative control and baseline of activity. Using a type of inducible reporter, measures of mRNA for gain or loss-of-signal activity can be used to understand the reporter gene at the transcription factor-level as they relate to the gene SOX1. Furthermore, this assay endpoint can be referred to as a primary readout, because this assay has produced multiple assay endpoints where this one serves a reporter gene function. To generalize the intended target to other relatable targets, this assay endpoint is annotated to the dna binding intended target family, where the subfamily is HMG box protein.
Human liver HepG2 cells are transiently transfected with multiple reporter transcription units (MRTUs) in 6-well plates using FuGene 6 reagent (Roche; 3 ml FuGene/1 mg DNA). The MRTU constructs are regulated by a cis-regulating element (promoter). […] A major difference between the CIS and TRANS system is that in CIS activities of endogenous TFs are measured, whereas the TRANS assay evaluates changes in activities of exogenous, chimeric NR-Gal4 proteins. […] At the end of 24 hour incubation, total RNA was isolated using TriZol reagent (Invitrogen). The isolated RNA is then reverse-transcribed using oligo(dT) primer and Mo-MLV reverse transcriptase (Invitrogen) with DNAse I (Ambion) treatment for 30 min. The one-tenth of the produced cDNA was amplified by PCR using Taq DNA polymerase (Invitrogen) and two reporter sequence-specific primers. The PCR products were fluorescently labeled by primer extension with 6-arboxyfluorescein (6-FAM) 5'-labeled reporter sequence-specific primer (2 min at 95 C, 20 s at 68 C and 10 min at 72 C) and these products were digested with 5U of HpaI (New England Biolabs) for 2h at 37 C. The fragments were purified using Qiaquick PCR columns (Qiagen), analyzed on an ABI 3130xL genetic analyzer (Applied Biosystems) with peak positions identified by using a set of X-rhodamine (ROX)-labeled MapMarker1000 molecular weight standards (BioVentures). The raw capillary electrophoresis data was processed using Attagraph software (Attagene).
In the case of `COc1ccccc1[N+](=O)[O-]`, the compound was called inactive. For `C=C(C)[C@@H]1CC=C(C)C(=O)C1`, the compound was called inactive.

Turning to `Nc1c(Cl)cc(Cl)cc1[N+](=O)[O-]`, the compound was called inactive. `c1ccc2[nH]cnc2c1`: the call was inactive. The same measure, in the same setting: the entry for `O=C1CCCC=CCCCCCCCCCC1` is “inactive”. As to `CCC1(c2ccccc2)C(=O)NCNC1=O`, the call was inactive.

Take `C1CCCCC1`: the call was inactive.

Consider `COC(C)(C)CCO`, for which the result was inactive.

On to `CC1(C)O[C@@H]2[C@@H](CO[C@@]3(COS(N)(=O)=O)OC(C)(C)O[C@@H]23)O1`, for which the result was inactive.

Turning to `NC(=S)NNC(N)=S`, the result was inactive. For the compound `CCOC(=O)CCc1ccccc1`, the compound was called inactive.

As for `O=Cc1ccccc1S(=O)(=O)O`, the outcome was inactive. Regarding `C=C(C)C(=O)OCCOCCOCCOC(=O)C(=C)C`, the compound was called inactive. For `O=C(c1ccccc1)C(O)c1ccccc1` (stereo not given), the call was inactive. As to `CC(=O)CC(=O)Nc1ccccc1`, the compound was classed as inactive. Consider `CC(C)CCOC(=O)c1ccccc1`, for which the compound was classed as inactive. As to `Nc1ccc2c(O)cc(S(=O)(=O)O)cc2c1`, the compound was called inactive. Turning to `CSc1c(Cl)c(Cl)c(Cl)c(Cl)c1Cl`, the call was inactive. Take `CC(C)(C)c1ccc(C(=O)O)cc1`: the result was inactive.

As for `OCC(O)c1ccccc1` (stereo not given), the result was inactive. `CCc1ccc(O)c(OC)c1`: the outcome was inactive. Take `CCCOC(=O)c1c(Cl)c(Cl)c(Cl)c(Cl)c1C(=O)OCCC`: the compound was called inactive. The same measure, in the same setting: the same measure for `C=CC(=O)OCCCC`: “inactive”; for `CCCCOC(=O)CCCCCCCC(=O)OCCCC`: “inactive”; for `CS(C)=O`: “inactive”. As for `CC1CC(O)CC(C)(C)C1` (stereo not given), the result was inactive. For the compound `CCCC(O)C(O)CO` (stereo not given), the outcome was inactive. As for `O=C1NC2NC(=O)NC2N1` (stereo not given), the result was inactive. For `O=c1c(O)c(-c2ccc(O)cc2)oc2cc(O)cc(O)c12`, the call was inactive. As to `COc1ccc(CCN2CCC(Nc3nc4ccccc4n3Cc3ccc(F)cc3)CC2)cc1`, the result was inactive.

With `CCCCN(CCCC)C(=O)N(CCCC)CCCC`, the AC50 was 52.2 µM (active). As for `CS(=O)(=O)c1ccc(Cl)cc1`, the result was inactive. As to `CN1C(=O)c2ccccc2C1=O`, the result was inactive. Consider `OC[C@H]1O[C@@H](Oc2ccc(O)cc2)[C@H](O)[C@@H](O)[C@@H]1O`, for which the compound was classed as inactive. Consider `C=C(C)C1CC=C(C)C(=O)C1` (stereo not given), for which the outcome was inactive. Turning to `Nc1ccc(NCCO)c([N+](=O)[O-])c1`, the compound was classed as inactive.

Take `CC(C)(C)CC(C)(C)c1ccc(OCCOCC[N+](C)(C)Cc2ccccc2)cc1`: the result was inactive.

`CC(C)CCCCCCc1ccc(OCCOCCO)cc1`: the outcome was inactive.

For the compound `N#Cc1cscn1`, the outcome was inactive.

`C=C(CC(=O)O)C(=O)O`: the result was inactive.

Broadly, the AC50 is the midpoint of the concentration-response curve, whichever way the signal moves.
